Bioassay records as filed in PubChem.
Most compounds without a hit are left out; they make up all but 2.2% or so of the library.
Nrf2 inh: inhibitors of Nrf2 signaling; A549 ARE-Fluc reporter, luciferase luminescence, 18-24 h; Potency, µM (series often up to 46 µM), for the others: top-dose activity change, negative = inhibition, hits mostly inhibitors; 360,000 compounds, 2.1% hits; AID 504444; note: % is set by controls: 0 for no effect and ±100 for the full control effect; nearly all actives have a fitted effect of over 60% in size
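Concentration-response testing used A549 ARE_Fluc cells at 5000 cells/well. Following an 18-24 h compound incubation, viability was read by fluorescence (Ex 405/Em 525) and luciferase output by luminescence.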
Pin1 inh: blocks the human prolyl isomerase Pin1; Pin1 FP peptide displacement, HiFluor488, 10 min; Q13526; 390,000 compounds, 0.009% hits; Potency, µM (series often up to 115 µM), without a hit: top-dose activity, negative = inhibition, usual class: inhibitors; active = well fitted inhibition curve with a large enough effect in the polarisation, with a control signal flat, not every such curve was filed as active; inconclusive = small, poorly fitted or top-dose-only effect, or effect the other way, or a change in a side signal; inactive = no such curve, though single readings can be large or run the other way; the % refers to the polarisation; note: % is set by controls: 0 for no effect and ±100 for the full control effect
Target sequence (Q13526 whole entry, looked up): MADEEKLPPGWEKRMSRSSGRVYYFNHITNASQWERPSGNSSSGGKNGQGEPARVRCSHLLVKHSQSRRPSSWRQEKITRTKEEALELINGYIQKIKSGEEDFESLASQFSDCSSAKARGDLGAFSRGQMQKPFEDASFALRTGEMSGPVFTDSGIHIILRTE
A549 viability: kills or reduces viability of A549 cells in Nrf2 counter-screen. A549 ARE-Fluc cells, CellTiter-Fluor viability, 18-24 h. Potency, µM (top dose mostly 46 µM), for inactives: at the top dose activity change, negative = cytotoxicity, hits mostly inhibitors. 390,000 compounds, 0.16% hits. AID 504648; note: % is set by controls: 0 for no effect and ±100 for the full control effect
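A549 ARE_Fluc cells in 5% FBS OPTI-MEM were exposed to compounds in concentration-response for 18-24 h at 37 deg C. Viability was read by CellTiter-Fluor fluorescence (Ex 405/Em 525) after 30 min, before the luciferase read.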
Nrf2 activator: activators of Nrf2 (ARE) signaling; 410,000 compounds, 0.31% hits; Potency, µM (titrated, usually from 46.1 µM), inactives show top-dose activation, actives largely listed as activators; AREc32 ARE-luciferase reporter (MCF7-derived line), luminescence, 24 h; note: % of control where 0% means no effect; nearly all actives have a fitted effect of over 65% in size
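AREc32_Fluc, 1000 cells/well, OPTI-MEM + 5% FBS, o/n 37 deg C 5% CO2; 23 nL cpd by pin tool, 24 hr; Steady-Glo 30 min RT, luminescence.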
The depositor's hits bear a star; ? = inconclusive; . = not tested or not shown; [ ] = another dose, or the depositor's remark. Unless noted, calls come from the whole dose curve; as a rule, active = well fitted curve in the direction sought with a large enough effect; inconclusive = small, poorly fitted or top-dose-only effect, or another doubt; inactive = no such curve, though single readings can be large; an effect the other way counts as inactive or inconclusive. Potency is the fitted concentration of half-maximal effect.

SMILES	Nrf2 inh	Pin1 inh	A549 viability	Nrf2 activator
O=C(NCCN1CCCCC1)c1ccc(Cn2c(SCc3ccc(F)cc3)nc3cccnc32)cc1	6.5%	-7.1%	-28.4%	8.4%
CN1CCN(CC(=O)Nc2ccccc2[N+](=O)[O-])CC1	2.1%	-2.6%	9.2%	0.2%
CN(C)CCNc1ncnc2ccc(-c3ccc4c(c3)OCO4)cc12	0.0%	?	6.1%	.
Cn1c2cc(Br)sc2c2cnn(Cc3ccccc3F)c(=O)c21	2.5%	-0.7%	-2.6%	.
O=C(N/N=C\C=C\c1ccco1)c1cncc(Br)c1	-22.6%	?	-2.7%	12.6µM*
CCC(O)c1nc2ccccc2n1CCOc1cc(C)cc(C)c1 (stereo not drawn)	?	3.9%	-15.6%	0.5%
O=C(Nc1ccc(S(=O)(=O)N2CCCCC2)cc1)c1ccc(CN2CCc3ccccc3C2)cc1	0.326µM*	25.9%	-19.0%	0.4%
COc1ccccc1N1CCN(C(=O)Cn2ncc3c(=O)oc4ccccc4c32)CC1	5.0%	-0.6%	6.0%	-0.3%
Cc1cc(NC(=O)c2c(F)cccc2Cl)n(-c2nc3ccccc3[nH]2)n1	14.6µM*	9.2%	-18.4%	-1.5%
c1ccc(-c2c[n+]3c(n2-c2ccccc2)CCC3)cc1	?	1.5%	-9.5%	0.3%
Cc1ccc(NC(=O)Nn2cnnc2)cc1Cl	2.3%	10.8%	0.2%	-0.7%
COc1ccc([C@H]2[C@H](c3ccccc3)C(=O)N2Cc2ccccc2)cc1COc1ccc(NC(C)=O)cc1	?	50.8%	-2.9%	.
Cc1csc(SCC(=O)Nc2sc3c(c2C#N)CCC3)n1	-21.8%	28.2%	-25.9%	2.2%
Cc1ccc(-c2nc3ccccc3[nH]2)cc1NC(=S)NC(=O)c1ccccc1Br	18.4µM*	21.0%	?	2.2%
Cc1ccc(S(=O)(=O)N2CCN(c3nc(-c4cccs4)nc4nc[nH]c34)CC2)cc1	-23.2%	3.4%	11.5%	.
Cc1cc(Nc2ccc(Cl)cc2)nc(NCc2ccccc2)n1	16.4µM*	-0.8%	?	2.1%[9.22 µM]
CCCN(CCC)C(=O)/C=C/c1cccc([N+](=O)[O-])c1	-8.1%	-2.3%	11.7%	11.6%
Cc1cc(NC(=O)c2c(F)cccc2F)n(-c2nc3ccccc3[nH]2)n1	?	15.1%	?	-1.6%
N/C(=N\OC(=O)c1ccccc1Cl)c1ccncc1	?	?	-0.8%	8.91µM*
Cc1nnc(SCC(=O)N2c3ccccc3C(C)(c3ccccc3)CC2(C)C)s1 (stereo not drawn)	23.1µM*	-0.2%	?	4.0%
O=C(Nc1cccnc1)c1ccc(CN2CCc3ccccc3C2)cc1	13µM*	2.8%	5.3%	1.6%
COc1ccc(Br)cc1C(=O)Nc1ccc(N2CCN(S(C)(=O)=O)CC2)cc1	18.4µM*	15.8%	-18.4%	2.5%
CCCCNc1cc(C)nc(NCc2ccccc2)n1	18.4µM*	7.4%	-15.8%	8.8%
CCOC(=O)C1=C(c2ccccc2)N=c2sc(=Cc3cc(OC)c(OC)c(OC)c3)c(=O)n2C1c1cccs1 (stereo not drawn)	.	.	.	-0.6%
CCOc1ccc(NC(=O)c2ccc(NC(=O)c3ccc(CN4CCOCC4)cc3)cc2)cc1	-25.3%	13.2%	1.6%	-1.2%
CC(=O)OCC(=O)[C@@]12OC(C)(C)O[C@@H]1C[C@H]1[C@@H]3C[C@H](F)C4=CC(=O)C=C[C@]4(C)[C@@]3(F)[C@@H](O)C[C@@]12C	?	3.5%	-5.6%	-0.9%
Cc1ccc(C)c(N2CCN(C(=O)CCCOc3cc(=O)n(C)c4ccccc34)CC2)c1	23.1µM*	1.6%	?	-0.1%
O=C1CC(c2ccccc2)Cc2[nH]c(=O)c(C(=O)Nc3ccc(OC(F)(F)F)cc3)cc21 (stereo not drawn)	0.6%	3.6%	-5.6%	0.1%
COc1ccc(C(=O)CC(=O)C(=O)Nc2ccc(Cl)cc2)cc1	6.3%	-1.1%	0.0%	1.9%
COc1cccc(-c2c(C#N)c(N)nc3c2c(C)nn3-c2ccccc2)c1O	25.9µM*	24.0%	?	4.2%
